Only some compounds are listed: those with a hit (about 31% of all), similar ones and a draw of the others.
CYP2C19 inhib = blockers of cytochrome P450 2C19 activity – biochemical, luminescence, ADME assay, primary screen; P33261; CYP2C19 Supersomes, luciferin-H EGE luminescence, 30 min; inhibition, % at 5 µM; actives 21% (n = 96,000); AID 778, 2007;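 active = CYP2C19 inhibition above a set limit at 5 µM in the primary screen, cut at about 50% in these data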
Target sequence (P33261 whole entry, looked up): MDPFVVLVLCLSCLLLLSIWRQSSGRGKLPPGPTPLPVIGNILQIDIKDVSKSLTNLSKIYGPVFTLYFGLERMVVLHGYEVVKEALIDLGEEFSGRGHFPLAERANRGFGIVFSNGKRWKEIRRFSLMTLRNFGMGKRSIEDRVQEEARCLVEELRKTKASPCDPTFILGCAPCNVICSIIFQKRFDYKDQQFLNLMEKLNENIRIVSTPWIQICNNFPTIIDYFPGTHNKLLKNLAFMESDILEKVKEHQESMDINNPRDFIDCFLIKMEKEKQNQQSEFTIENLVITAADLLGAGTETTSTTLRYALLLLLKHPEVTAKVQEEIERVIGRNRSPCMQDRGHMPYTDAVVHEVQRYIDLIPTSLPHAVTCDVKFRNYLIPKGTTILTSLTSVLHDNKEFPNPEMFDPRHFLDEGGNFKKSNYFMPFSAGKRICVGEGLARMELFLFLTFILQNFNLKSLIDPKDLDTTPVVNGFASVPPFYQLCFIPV
CYP2C9 activ = human CYP2C9 activators, primary screen, biochemical, luminescence. AID 1024, 2008. recombinant CYP2C9, luciferin-H conversion; hits give high values; factor 1 = untreated enzyme, 0 = blocked. activation factor at 5 µM. actives 1.4% (n = 96,000). Cytochrome P450 2C9 (Homo sapiens), P11712;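 active = activation factor of 2 or more for CYP2C9 at a 5 µM dose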
CYP2C9 inhib = blockers of cytochrome P450 2C9 activity – biochemical, luminescence, ADME assay, primary screen. CYP2C9 Supersomes, luciferin-H conversion. actives 20% (n = 96,000). inhibition, % at 5 µM. P11712;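 active = blocking of liver enzyme CYP2C9 beyond about 50% at 5 µM, limit read from the data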
CYP2C19 activ = human CYP2C19 activators, primary screen, biochemical, luminescence; activation factor at 5 µM; 96,000 tested, under 10 active; AID 1025, 2008; Cytochrome P450 2C19 (Homo sapiens), P33261; recombinant CYP2C19, luciferin-H EGE luminescence; hits give high values; 0 = fully inhibited enzyme, 1 = untreated enzyme;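 active = activation factor of at least 2 at 5 µM in the primary screen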
PLAP activator = PLAP enzyme activators, biochemical, luminescence, HTS; actives 1.2% (n = 96,000); Alkaline phosphatase, placental type (Homo sapiens), P05187; AID 696, 2007; activation fold at 20 µM; purified PLAP enzyme, luminescent substrate read-out; hits give high values; in the data active = activation fold above about 2
Large screens that a line does not name were inactive.

O=C(Nc1ccc(Br)c(Cl)c1)C1CC1	none
COc1ccc(C(=O)Nc2cccc3c2C(=O)NC3=O)cc1S(=O)(=O)N1CCOCC1	none
CC(C)CCn1c(SCCc2ccccc2)nc2c1c(=O)[nH]c(=O)n2C	CYP2C19 inhib 50, CYP2C9 inhib 93
C=CCn1c(SCC(=O)N2CCCC2)nc2scc(-c3cccs3)c2c1=O	none
Cn1c(Cc2cccs2)nnc1SCC(=O)N1CCCc2ccccc21	none
O=C(CN1CCCCC1)Nc1cccc(Oc2ccccc2)c1	CYP2C19 inhib 77, CYP2C9 inhib 90
CCOC(=O)c1cc2sc(C)cc2n1CC(=O)N1CCOCC1	CYP2C19 inhib 65
CN1C(=O)C(O)(CC(=O)c2ccccc2O)c2cc(Br)ccc21 (stereo unspecified)	CYP2C19 inhib 96.6, CYP2C9 inhib 92.4
N#Cc1ccccc1Sc1ccccc1C(=O)OCC(=O)N1CCN(C(=O)c2ccco2)CC1	CYP2C9 inhib 77
COCCn1c(=NC(=O)CSCC(=O)NC2CCCCC2)sc2cc(OC)ccc21	CYP2C19 inhib 82, CYP2C9 inhib 57
CN(Cc1nc2ccccc2n1C)S(=O)(=O)c1ccc(Cl)cc1	none
Cc1cnc(C(=O)OCC(=O)Nc2cccc(Cl)c2)cn1	none
Cn1c(/C(C#N)=C/C2CC=CCC2)nc2ccccc21 (stereo unspecified)	CYP2C19 inhib 58
Cc1nc(NC(=O)c2cc3c(C)nn(-c4ccccc4)c3s2)sc1C(=O)Nc1ccccc1	CYP2C9 inhib 59, PLAP activator 2.3
Cc1ccc2cc(C(c3nnnn3C3CCCC3)N3CCN(c4ccccc4)CC3)c(=O)[nH]c2c1 (stereo unspecified)	none
O=S(=O)(c1ccc(F)cc1)N(CCO)CC(O)Cn1c2ccccc2c2ccccc21 (stereo unspecified)	CYP2C19 inhib 97, CYP2C9 inhib 57
CC1CCN(c2nc(-c3ccco3)c3c(c2C#N)CC(C)(C)OC3)CC1	CYP2C9 inhib 56
COc1ccc(NC(=O)CCCn2c(=O)[nH]c3ccccc3c2=O)cc1	CYP2C19 inhib 53, CYP2C9 inhib 89
CN(C)CCCN1C(=O)C(=O)/C(=C(/O)c2ccccc2)C1c1ccccn1 (stereo unspecified)	none
C(=N\n1cnnc1)/c1cccc2ccccc12	none
CCOc1cccc(CN2CCN(c3cccc(C(F)(F)F)c3)CC2)c1O	CYP2C19 inhib 93, CYP2C9 inhib 65
Cc1ccc(C)c(S(=O)(=O)Nc2ccc(O)cc2)c1	CYP2C19 inhib 72.3
CSc1ccc(Cl)c(C(=O)OCC(=O)N2CCOCC2)c1	CYP2C19 inhib 51
CCOC(=O)c1c(NC(=O)c2ccccc2C)sc2c1CC(C)(C)OC2	CYP2C9 inhib 77
CSc1nsc(/C=C/Nc2cccc(Cl)c2)c1C#N	CYP2C9 inhib 65.4
COCCN(C(=O)CNC(=O)c1cccs1)C(C(=O)NC1CCCCC1)c1ccco1 (stereo unspecified)	none
COc1ccc(CNC(=O)CSCc2cnn(-c3ccccc3)c2-n2cccc2)cc1	CYP2C19 inhib 96, CYP2C9 inhib 98 (no result: PLAP activator)
Cc1nc(-c2cccc(S(=O)(=O)N3CCCC(C)C3)c2)cs1 (stereo unspecified)	none
COc1cc(C(=O)O)cc(Br)c1OC1CCCC1	none
C/C=C(\CS(=O)(=O)c1ccccc1)S(=O)(=O)c1ccccc1	CYP2C19 inhib 87.2
CCCCn1c(SCC(=O)c2ccccc2)nc2c1c(=O)[nH]c(=O)n2C	CYP2C9 inhib 70
CCCC(C(=O)NC1CCCC1)N(CCCN1CCOCC1)C(=O)c1snc(C(N)=O)c1N (stereo unspecified)	none
O=C1NCCCC1C(=O)NCCN1C(=O)CCC1=O (stereo unspecified)	none
CCOc1cccc(-c2nn3c(-c4ccco4)nnc3s2)c1	none
O=C(CS(=O)(=O)c1cccc(C(F)(F)F)c1)Nc1ccccc1Cl	CYP2C19 inhib 60
CC(=O)c1cccc(NC(=S)NC(=O)CC(C)C)c1	CYP2C9 inhib 56
CCOC(=O)c1c(C)[nH]c(C(=O)COC(=O)C2(C)CC2(Cl)Cl)c1C (stereo unspecified)	CYP2C9 inhib 99
C=C(C)CC1N(c2cccc(OC)c2)C(=O)[C@@H]2C(C(=O)O)[C@H]3C=C[C@@]12O3 (stereo partly specified)	none
CCOC(=O)C1CCCN(C(=O)CN2CCN(Cc3ccc(Cl)cc3)C2=O)C1 (stereo unspecified)	none
CCOc1ccc(NC(=O)CCSc2nc3c(c(CC)c2C#N)C(=O)CC(C)(C)C3)cc1	CYP2C19 inhib 90, CYP2C9 inhib 90
Cc1ccc(-n2ccnc2SCC(=O)O)c(C)c1	none
CNc1nc(SCc2ccc(C)cc2)nc2c1CCCC2	CYP2C19 inhib 96.0, CYP2C9 inhib 72.7
COc1ccc(N2CCN(C(=N)/C(C(C)=O)=C(\C)O)CC2)cc1	none
CCOC(=O)N1CCN(S(=O)(=O)c2cccc3nonc23)CC1	CYP2C19 inhib 82, CYP2C9 inhib 71
CCN(CC)S(=O)(=O)c1ccc(C(=O)OCCNC(=O)c2cccnc2)cc1	CYP2C9 inhib 72
O=S(=O)(NCc1ccncc1)c1ccc(S(=O)(=O)NCC2CCCO2)cc1 (stereo unspecified)	CYP2C19 inhib 56, CYP2C9 inhib 89
CCCC(c1nnnn1Cc1cccs1)N1CCN(c2nc3ccccc3s2)CC1 (stereo unspecified)	none
Cc1cccc(C(=O)N2CCN(C(=O)c3cccc(C)c3)C(C)C2)c1 (stereo unspecified)	CYP2C19 inhib 88.7, CYP2C9 inhib 77.6
Cc1nn(C(=O)c2cccs2)c(C)c1CN1C(=O)c2ccccc2C1=O	none
O=C(CNc1ccc(C(F)(F)F)cc1[N+](=O)[O-])OCC(=O)c1ccccc1	CYP2C9 inhib 55
O=C(Nc1cc(Cl)ccn1)C1CCN(S(=O)(=O)c2cccs2)CC1	none
CSc1cccc(NS(=O)(=O)c2ccc3c(c2)oc(=O)n3C)c1	CYP2C19 inhib 97, CYP2C9 inhib 53
CCCCCN(C(=O)COC(=O)c1ccc(Br)o1)c1c(N)n(CCCC)c(=O)[nH]c1=O	none
Cc1nc2ccccc2c2oc(C(=O)NCC3COc4ccccc4O3)cc12 (stereo unspecified)	none
CCCCCN(C(=O)CN(C)Cc1ccc(OC)cc1OC)c1c(N)n(CCCC)c(=O)[nH]c1=O	PLAP activator 2.4
O=C(CCN1C(=O)c2ccccc2C1=O)OCn1nnc2ccccc2c1=O	none
O=C1CC(N2CCN(C(c3ccccc3)c3ccccc3)CC2)C(=O)N1Cc1ccc(N2CCCC2=O)cc1 (stereo unspecified)	none
CCCCCOc1ccc(C(=O)NC(C(=O)O)C(C)C)cc1 (stereo unspecified)	none
O=C(CSc1nnc(CNc2ccc(Cl)cc2)o1)Nc1nc2c(s1)CCCC2	none
CCN(CC(=O)NCc1cccs1)c1ccc(S(=O)(=O)N2CCOCC2)cn1	CYP2C9 inhib 57
N#Cc1c(NC(=O)CSc2nc(-c3ccco3)cc(C(F)(F)F)n2)sc2c1CCCC2	none
Cc1ccc(N(CC(=O)Nc2ccccc2-c2ccccc2)S(=O)(=O)c2ccccc2)cc1	CYP2C19 inhib 54.9, CYP2C9 inhib 59.6
COC(=O)c1ccc(C)c(NC(=O)CN2C(=O)c3ccccc3S2(=O)=O)c1	CYP2C9 inhib 83.1
